Source: PubChem (National Center for Advancing Translational Sciences (NCATS))
An excerpt weighted towards active compounds, which were near 8.7% of everything screened.
VACV Venus inh: qHTS for Stage-Specific Inhibitors of Vaccinia Orthopoxvirus: Venus Reporter Primary qHTS; Vaccinia virus Venus reporter expression, fluorescence; Potency, µM (titrated, usually from 36.5 µM), most hits filed as inhibitors; 330,000 compounds, 0.46% hits; AID 720580, 2013; calls by dose curve; tested in A549 cells; further: nearly all actives have a fitted effect of over 30% in size
AMA1-RON2 inh: qHTS for Inhibitors of AMA1-RON; Towards Development of Antimalarial Drug Lead: Primary Screen; Plasmodium falciparum AMA1 (3D7) - RON2 peptide interaction; AlphaScreen AMA1-biotinylated RON2 peptide binding; Potency, µM (series often up to 58.2 µM), usual class: inhibitors; 360,000 compounds, 0.2% hits; AID 720542, 2013; further: nearly all actives have a fitted effect of over 45% in size
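AMA1 (3D7) with his tag at 25 nM final met compounds first, then biotinylated RON2 peptide at 25 nM; detection used donor plus acceptor beads, 10 µg/mL apiece, read by AlphaScreen after 30 min at room temperature.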
Vaccinia mCherry: qHTS for Stage-Specific Inhibitors of Vaccinia Orthopoxvirus: mCherry Reporter Primary qHTS. Vaccinia virus mCherry reporter infection, fluorescence. Potency, µM (titrated, usually from 36.5 µM), actives largely listed as inhibitors. 310,000 compounds, 0.63% hits. AID 720579, 2013; calls by dose curve; tested in A549 cells; further: nearly all actives have a fitted effect of over 35% in size
Pf growth 96h: Primary qHTS for delayed death inhibitors of the malarial parasite plastid, 96 hour incubation | 320,000 compounds, 6.9% hits | P. falciparum luciferase reporter growth, 96 h | Potency, µM (titrated, usually from 28.7 µM), most hits filed as inhibitors
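Plates of compound plus infected erythrocytes (2% hematocrit, 0.05% parasitemia final) incubate 96 hours, 37 C, 5% CO2. Detection reagent added; reduced luminescence from the parasites' luciferase reporter flags inhibition.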
Pf growth 48h: Primary qHTS for delayed death inhibitors of the malarial parasite plastid, 48 hour incubation | P. falciparum luciferase growth in erythrocytes, 48 h | Potency, µM (series often up to 28.7 µM), actives largely listed as inhibitors | 310,000 compounds, 5.9% hits
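Read-out is firefly luciferase luminescence from an integrated reporter in P. falciparum, so falling signal marks reduced parasite growth. Infected erythrocytes were at 2% hematocrit and 0.1% parasitemia (final) in Albumax-supplemented RPMI 1640.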
Numbers stand for hits; [ ] = dose if it differs, or a comment. Unless noted, the call rests on the fitted dose curve; in most records, active means well fitted curve in the direction sought with a large enough effect; inconclusive means small, poorly fitted or top-dose-only effect, or another doubt; inactive means no such curve, though single readings can be large; an effect the other way counts as inactive or inconclusive.

CCOC(=O)N1CCN(S(=O)(=O)c2ccc(F)c(C(=O)Nc3cccc(Cl)c3C)c2)CC1 was read as VACV Venus inh inactive, AMA1-RON2 inh inactive, Vaccinia mCherry inactive, Pf growth 96h inactive and Pf growth 48h 12µM.
Cc1cc(=O)oc(C)c1C(=O)N1CCN(C(c2ccccc2)c2ccccc2)CC1 was read as VACV Venus inh inactive, AMA1-RON2 inh inactive, Pf growth 96h 9.3µM and Pf growth 48h 13µM.
`CCOc1ccc(-n2c(SCc3nc(-c4ccc(OC)cc4)no3)nnc2-c2ccncc2)cc1` gave VACV Venus inh inactive and Vaccinia mCherry inactive.
CN(C)c1ccc(C=O)c(O)c1 was read as VACV Venus inh inactive and Vaccinia mCherry inactive.
CCN(CC)CCC[C@H](C)Nc1c2ccc(Cl)cc2nc2ccc(OC)cc12 was read as Pf growth 96h 0.095µM and Pf growth 48h 0.038µM.
For Oc1ccc(C=NNc2nc3ccccc3s2)c(O)c1 the results were VACV Venus inh inconclusive, AMA1-RON2 inh inactive and Vaccinia mCherry 5.01µM.
For C=CCc1cccc([C@@H]2[C@@H](C)CC[C@H]3C(=O)N4[C@@H](c5cc(OC)c(OC)c(OC)c5)c5[nH]c6ccccc6c5C[C@H]4C(=O)N23)c1 the results were Pf growth 96h inconclusive and Pf growth 48h 4.1µM.
`CCN(CC)CCCNC(=O)CSc1c2c(nc3cc(Cl)ccc13)CCCC2` gave VACV Venus inh inconclusive, AMA1-RON2 inh inactive, Vaccinia mCherry inactive, Pf growth 96h inactive and Pf growth 48h inconclusive.
`Cc1sc(N/N=C/C=C/c2ccccc2)nc1-c1ccccc1` gave VACV Venus inh inconclusive, AMA1-RON2 inh inactive, Vaccinia mCherry 3.5µM, Pf growth 96h inconclusive and Pf growth 48h inconclusive.
Screening CCN(CC)c1nc2ccccc2n(Cc2cccc(OC)c2)c1=O returned VACV Venus inh inactive, AMA1-RON2 inh inactive, Vaccinia mCherry inactive, Pf growth 96h 1.5µM and Pf growth 48h inconclusive.
`CCc1ccc2nc(SCC(=O)Nc3ccccc3N3CCOCC3)c(C#N)cc2c1` gave VACV Venus inh inactive, AMA1-RON2 inh inactive, Vaccinia mCherry inactive, Pf growth 96h inactive and Pf growth 48h 9.3µM.
`COc1cc2c(NC3CCN(C)CC3)nc(N3CCCN(C)CC3)nc2cc1O` gave VACV Venus inh inactive and Vaccinia mCherry inactive.
For COc1ccccc1NC(=O)CSc1nc2ccccc2c(=O)n1CCNC(C)=O the results were AMA1-RON2 inh inactive, Pf growth 96h 8.3µM and Pf growth 48h inconclusive.
Cn1ncc2c(Nc3cc(C(F)(F)F)ccc3Cl)ncnc21 was read as VACV Venus inh inactive and Vaccinia mCherry inactive.
Screening COc1ccc(NC(=O)CN(C)C(=O)CCSc2ccc(C)cc2)cc1 returned VACV Venus inh inactive, AMA1-RON2 inh inactive, Vaccinia mCherry inactive, Pf growth 96h inconclusive and Pf growth 48h inconclusive.
For Cc1ncc([N+](=O)[O-])n1CCOC(=O)NC(Nc1ccc(F)cc1)C(Cl)(Cl)Cl (stereo not drawn) the results were VACV Venus inh inactive[7.34 µM], AMA1-RON2 inh inactive, Vaccinia mCherry inactive[7.34 µM], Pf growth 96h 6.6µM and Pf growth 48h 8.3µM.
CCN(C(=O)c1ccc2c(Cl)c3c(nc2c1)CCC3)c1ccc(C)c(C)c1 was read as VACV Venus inh inactive, AMA1-RON2 inh inactive, Vaccinia mCherry inactive, Pf growth 96h 10.4µM and Pf growth 48h inconclusive.
For Cc1cc(C)n(-c2ccc(C(=O)Nc3cccc(S(=O)(=O)N4CCCC4)c3)cc2)n1 the results were VACV Venus inh inactive, AMA1-RON2 inh inactive, Vaccinia mCherry inactive, Pf growth 96h 10.4µM and Pf growth 48h inactive.
`Cn1ncc2c(NCc3ccc(F)cc3)ncnc21` gave VACV Venus inh inactive and Vaccinia mCherry inactive.
For CC(C)(C)C(=O)Nc1ccc(C(=O)OC2CCCCC2)cc1 the results were VACV Venus inh inactive, AMA1-RON2 inh inactive, Vaccinia mCherry inactive and Pf growth 48h inactive.
Screening Cc1ccn2c(Nc3ccc4c(c3)OCO4)c(-c3ccc(N(C)C)cc3)nc2c1 returned VACV Venus inh inactive and Vaccinia mCherry inactive.
Screening Cc1ccc(C(=O)Nc2cccc(C(F)(F)F)c2)cc1Nc1ncnc2nc[nH]c12 returned VACV Venus inh inconclusive, AMA1-RON2 inh inactive, Vaccinia mCherry inconclusive, Pf growth 96h 13µM and Pf growth 48h 13µM.
